Shown are actives, neighbours in structure and some others; about 19% of the full set was active somewhere.
HT1080 IDH1KD tx: toxicity to HT-1080 IDH1 knockdown cells (counter line); HT-1080 IDH1 knockdown viability, ATP luminescence, 48 h; AID 686971; 360,000 compounds, 2% hits; Potency, µM (highest dose often 46.1 µM), without a hit: top-dose activity, negative = toxicity, usual class: cytotoxic;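 further: potency means the concentration at half of the fitted maximal effect; 0% = DMSO wells and -100% = cell-free medium wells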
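After a 2 h attachment period, IDH1KD HT-1080 cells took pin-transferred compound for 48 h at 37 °C; ATP-based luminescence after 10 min room-temperature reagent incubation reported viability.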
TDP1 cell noCPT: qHTS for Inhibitors of human tyrosyl-DNA phosphodiesterase 1 (TDP1): qHTS in cells in absence of CPT | 420,000 compounds, 15% hits | Potency, µM (top dose mostly 46.2 µM), for inactives: at the top dose activity change, negative = growth inhibition, actives largely listed as inhibitors | DT40 Tdp1-/- hTDP1 cells, no CPT, ATP luminescence, 48 h; further: potency means the concentration at half of the fitted maximal effect; nearly all actives have a fitted effect of over 55% in size
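Camptothecin absent (DMSO only). Human TDP1-complemented DT40 knockout cells, 400 cells/well, 37 °C for minimum 48 hr; ATP measured via CellTiter-Glo, 30 min dark incubation, luminescence.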
ELG1 repair inh: ELG1-dependent DNA repair inhibition. Potency, µM (doses to about 46.1 µM), without a hit: top-dose activity change, negative = inhibition, hits mostly inhibitors. HEK293T ELG1-luciferase reporter, luminescence, 16 h; DNA damage induced by 5-fluorouridine. 330,000 compounds, 2.3% hits; further: potency means the concentration at half of the fitted maximal effect; nearly all actives have a fitted effect of over 55% in size
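HEK293T cells expressing luciferase-tagged ELG1 (2,000/well) received 5-Fluorouridine plus compound or DMSO for 16 hr at 37 °C. Luciferase was read by ONE-Glo luminescence after 30 min at room temperature.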
TDP1 cell CPT: DT40-hTDP1 cell growth loss with CPT; Potency, µM (highest dose often 46.2 µM), inactives show at the top dose activity change, negative = growth inhibition, most hits filed as inhibitors; chicken DT40 Tdp1-/-;hTDP1 cells + 20 nM CPT, ATP luminescence, 48 h; 420,000 compounds, 12% hits; further: potency means the concentration at half of the fitted maximal effect; nearly all actives have a fitted effect of over 55% in size
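Chicken DT40 Tdp1-/- cells complemented with human TDP1, 400 cells/well, exposed to compounds plus 20 nM camptothecin for at least 48 h at 37 C; viability read as ATP content by CellTiter-Glo luminescence.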
IL-1B inflam inh: inflammasome signaling inhibition, IL-1 beta readout; AID 743279; 360,000 compounds, 4.7% hits; THP-1 LPS/ATP IL-1B secretion, AlphaLISA, 16 h; hits give low values; activity change, % at 57.5 µM; in the data active means activity change below about -50%; inconclusive means mostly about -30% to -49%
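Secreted IL-1B measured by AlphaLISA bead assay after 16 h compound exposure of THP-1 cells; compounds (final up to 57.5 uM) added 1 h before LPS (250 ng/mL) and ATP (1.25 mM) stimulation; lower signal means less secretion.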
HT1080NT lethal: kills 2HG-producing HT-1080-NT fibrosarcoma cells; HT-1080-NT fibrosarcoma viability, CellTiter-Glo ATP luminescence, 48 h; Potency, µM (titrated, usually from 46.1 µM), for the others: top-dose activity, negative = less viability, usual class: cytotoxic; 360,000 compounds, 1.6% hits; AID 686970;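 further: NT is the 2HG producing partner of a matched IDH1 knockdown line; potency means the concentration at half of the fitted maximal effect; 0% = DMSO-treated cells and -100% = media-only wells without cells; nearly all actives have a fitted effect of over 55% in size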
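Luminescent CellTiter-Glo readout after 48 hours of compound exposure at 37 degrees C defined viability of HT-1080-NT cells. Activity was normalized to DMSO wells and cell-free media wells; concentration-response curves were fitted and assigned curve classes.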
* = called active by the depositor; ? = inconclusive; nt = no result shown; [ ] = remark or other dose. Unless noted, the call rests on the fitted dose curve; in most records, active means well fitted curve in the direction sought with a large enough effect; inconclusive means small, poorly fitted or top-dose-only effect, or another doubt; inactive means no such curve, though single readings can be large; an effect the other way counts as inactive or inconclusive. Unless noted, on the % scale 0 is the no-effect control and ±100 the full control effect.

SMILES	HT1080 IDH1KD tx	TDP1 cell noCPT	ELG1 repair inh	TDP1 cell CPT	IL-1B inflam inh	HT1080NT lethal
COc1cc(OC)nc(C(NC(=O)C2CCN(Cc3ccc(N(C)C)cc3)CC2)c2ccc(F)cc2)n1 (stereo not given)	0.0%	?	nt	?	-6.5	1.2%
CN(C)CCCNC(=O)C1(O)c2cc(Br)ccc2NC(=O)N1c1c(F)cccc1F (stereo not given)	15.6%	-1.0%	8.1%	2.8%	8.6	15.1%
Cc1ccc(-c2nnc(Nc3cccc(O)c3)c3ccccc23)cc1S(=O)(=O)N1CCN(C)CC1	nt	18.4µM*	nt	?	nt	nt
COc1ccc(NC(=O)Cn2nc(-c3ccncc3)ccc2=O)cc1Cl	nt	-13.3%	nt	?	nt	nt
CCCC1(c2ccsc2)NC(=O)NC1=O (stereo not given)	0.0%	-19.9%	nt	3.0%	0.0	-3.7%
O=C1C(NS(=O)(=O)c2cccs2)=C(N2CCN(c3cccc(C(F)(F)F)c3)CC2)C(=O)c2ccccc21	?	23.1µM*	?	16.4µM*	-24.0	?
C=CCC1(CC=C)CCCN1Cc1nc(COc2ccccc2)no1	-19.8%	?	-2.0%	?	-15.8	-0.4%
NC1=NC[C@H](Cc2ccc(O)cc2)N1CCc1cccc(F)c1	2.5%	?	1.0%	-15.6%	-5.9	3.3%
COc1ccc(-c2cc(C(F)(F)F)nc(-n3ccnc3C)n2)cc1	-1.8%	20.6µM*	25.9µM*	?	0.0	-0.7%
S=C(NCCc1ccc(Cl)cc1)Nc1ccc(Cl)cc1Cl	?	?	-12.5%	?	-78.7*	?
COCC(C)n1c(C)cc(C(=O)COC(=O)c2c(C)nn(-c3ccccc3)c2C)c1C (stereo not given)	-2.6%	?	?	?	-56.2*	-0.9%
CCOC(=O)C1CCN(c2cc3c(cc2NC(=O)c2ccc(OC)c(OC)c2)n(C)c(=O)n3C)CC1	-0.8%	5.8µM*	1.64µM*	9.2µM*	8.9	0.6%
Cc1ccc2c(CN(C)Cc3ccc(Cl)cc3Cl)cc(=O)oc2c1	-5.6%	?	-8.0%	-29.4%	?	-0.6%
O=c1cc(CN2CCN(c3ccccc3)CC2)c2c(ccc3ccccc32)o1	8.6%	?	?	?	8.5	7.6%
CC(c1ccccc1)N1CCN(C(=O)CCl)CC1 (stereo not given)	3.7%	18.4µM*	-17.6%	11.6µM*	-78.8*	?
O=c1c2ccccc2nnn1-c1ccccc1	12.1%	-21.2%	nt	-1.2%	-0.8	19.0%
Cc1cc(NC(=O)C(C)SCC(=O)Nc2nc3c(F)cc(F)cc3s2)no1 (stereo not given)	8.2%	?	-17.3%	-8.7%	7.3	3.6%
O=C(NCCCn1ccnc1)c1sc2cc([N+](=O)[O-])ccc2c1Cl	-23.8%	16.4µM*	nt	13µM*	58.6	-26.8%
CC(=O)N(C1CC(C)C(C#N)(C#N)C1(C#N)C#N)N(C)C (stereo not given)	?	0.581µM*	-7.7%	0.517µM*	-111.6*	-16.0%
O=C(O)c1cc(=O)[nH]c(=O)[nH]1	nt	-2.0%	nt	2.5%	nt	nt
CC(=O)c1cccc(-c2ccnc3c2CC(C(=O)Nc2ccc4c(c2)OCO4)O3)c1 (stereo not given)	2.31µM*	2.31µM*	nt	4.11µM*	-11.3	?
COc1ccc(NC(=O)C2(C)CCCN(C(C)=O)C2)cc1F (stereo not given)	10.5%	-2.8%	nt	-8.1%	25.4	0.6%
Nc1ccc(S(=O)(=O)Nc2nccs2)cc1N=Nc1ccccc1[N+](=O)[O-]	-18.6%	6.6%	nt	8.4%	7.9	-17.1%
CCOc1ccc(C(C)=O)cc1COc1cccnc1[N+](=O)[O-]	?	6.51µM*	-18.8%	6.51µM*	25.2	?
COc1cccc(NC(=O)COC(=O)CCC2CCCC2)c1	0.4%	-3.4%	17.7%	15.8%	0.5	10.2%
